# PubChem BioAssay (NCATS)
# Several values for one entry are separate records, joined by “and”; a condition that tells them apart may be missing. Equal entries are not always repeated. Inconclusive results are not listed. Entries that show only a call come without a potency. Unmarked numbers belong to inactive results. Activity calls are given as the source filed them. Calls follow the shape of the dose curve; as a rule, active = well fitted curve in the direction sought with a large enough effect; inconclusive = small, poorly fitted or top-dose-only effect, or another doubt; inactive = no such curve, though single readings can be large; an effect the other way counts as inactive or inconclusive.
# Legend:
# HEK293 = assay: Cytotoxic Profiling of Annotated Libraries Using Quantitative High-Throughput Screening (AID 1296008); conditions: Five cell lines viability, CellTiter-Glo ATP luminescence, 48-72 h; max response: stronger effect = lower value; also: nearly all actives have a fitted effect of over 60% in size
# Outline: (§1)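 Cytotoxicity was measured as CellTiter-Glo ATP luminescence, read after 10 min at room temperature. Compound treatment of the cells lasted 48 or 72 hr at 37 degrees Celsius in a qHTS format.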
# HaCat [1] = assay: as above; conditions: Five cell lines viability, CellTiter-Glo ATP luminescence, 48-72 h; max response: stronger effect = lower value
# Outline: as §1
# KB-3-1 = assay: as above; conditions: Five cell lines viability, CellTiter-Glo ATP luminescence, 48-72 h; max response: stronger effect = lower value
# Outline: as §1
# NIH3T3 [2] = assay: as above; conditions: Five cell lines viability, CellTiter-Glo ATP luminescence, 48-72 h; max response: stronger effect = lower value
# Outline: as §1
# HACAT [3] = assay: qHTS assay to identify novel small-molecules to repurpose for Merkel cell carcinoma treatment (AID 1296009); conditions: MCC and control cell lines, CellTiter-Glo viability, 72 h; at 44.8 µM (top of the series) unless noted; also: nearly all actives have a fitted effect of over 60% in size
# Outline: (§2)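 Cell viability, measured as CellTiter-Glo luminescence, was normalized between DMSO and no-cell wells. The cells had been exposed to 8- or 11-point compound dilutions for 72 hr at 37 degree celsius.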
# MCC-13 = assay: as above; conditions: MCC and control cell lines, CellTiter-Glo viability, 72 h; series mostly up to 46 µM
# Outline: as §2
# MCC-26 = assay: as above; conditions: MCC and control cell lines, CellTiter-Glo viability, 72 h; series mostly up to 46 µM
# Outline: as §2
# MKL-1 = assay: as above; conditions: MCC and control cell lines, CellTiter-Glo viability, 72 h; series mostly up to 46 µM
# Outline: as §2
# NIH3T3 [4] = assay: as above; conditions: MCC and control cell lines, CellTiter-Glo viability, 72 h; at 44.8 µM (top of the series) unless noted
# Outline: as §2
# UISO = assay: as above; conditions: MCC and control cell lines, CellTiter-Glo viability, 72 h; series mostly up to 46 µM
# Outline: as §2
# WaGa = assay: as above; conditions: MCC and control cell lines, CellTiter-Glo viability, 72 h; series mostly up to 46 µM
# Outline: as §2
# HEK293T [5] = assay: as above; conditions: MCC and control cell lines, CellTiter-Glo viability, 72 h; at 44.8 µM (top of the series)
# Outline: as §2
# MKL-2 = assay: as above; conditions: MCC and control cell lines, CellTiter-Glo viability, 72 h; series mostly up to 46 µM
# Outline: as §2
# C33A = assay: Primary qHTS to identify gynecologic anti-cancer compounds using libraries of approved drugs and bioactive compounds (AID 1345084); conditions: Gynecologic cancer cell panel viability, ATPlite luminescence, 48 h; series mostly up to 57.5 µM; also: nearly all actives have a fitted effect of over 55% in size
# Outline: (§3)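 Luminescence from the ATPlite ATP-monitoring reagent indicates viable cell number; lower signal means cytotoxicity. Cells received compound 16 h after seeding and were exposed for 48 h across five concentrations.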
# CAOV3 = assay: as above; conditions: Gynecologic cancer cell panel viability, ATPlite luminescence, 48 h; series mostly up to 57.5 µM
# Outline: as §3
# CASKI = assay: as above; conditions: Gynecologic cancer cell panel viability, ATPlite luminescence, 48 h; series mostly up to 57.5 µM
# Outline: as §3
# Es-2 = assay: as above; conditions: Gynecologic cancer cell panel viability, ATPlite luminescence, 48 h; series mostly up to 57.5 µM
# Outline: as §3
# HeLa = assay: as above; conditions: Gynecologic cancer cell panel viability, ATPlite luminescence, 48 h; series mostly up to 57.5 µM
# Outline: as §3
# Hek293T [6] = assay: as above; conditions: Gynecologic cancer cell panel viability, ATPlite luminescence, 48 h, control line for the selectivity index; series mostly up to 57.5 µM
# Outline: as §3
# JEG-3 = assay: as above; conditions: Gynecologic cancer cell panel viability, ATPlite luminescence, 48 h; series mostly up to 57.5 µM
# Outline: as §3
# Potency is read from the fitted curve at half-maximal effect.
smiles,measurement,setting,value
COc1cccc([C@@H](C)NCCCc2ccccc2Cl)c1,max response,HEK293,1.17%
same,outcome,HaCat [1],inactive
same,outcome,KB-3-1,inactive
same,outcome,NIH3T3 [2],inactive
same,outcome,HACAT [3],inactive
same,Potency,MCC-13,inactive
same,Potency,MCC-26,inactive
same,Potency,MKL-1,inactive
same,outcome,NIH3T3 [4],inactive
same,Potency,UISO,inactive
same,Potency,WaGa,inactive
C[N+](C)(C)CCCCCC[N+](C)(C)C,outcome,HEK293,inactive
same,max response,HaCat [1],2.98%
same,max response,KB-3-1,21.4%
same,outcome,NIH3T3 [2],inactive
same,outcome,HEK293T [5],inactive
same,Potency,MCC-13,inactive
same,Potency,MCC-26,inactive
same,Potency,MKL-1,inactive
same,Potency,MKL-2,inactive
same,outcome,NIH3T3 [4],inactive
same,Potency,UISO,inactive
same,Potency,WaGa,inactive
same,Potency,C33A,inactive
same,Potency,CAOV3,inactive
same,Potency,CASKI,inactive
same,Potency,Es-2,inactive
same,Potency,HeLa,inactive
same,Potency,Hek293T [6],inactive
same,Potency,JEG-3,inactive
NC(=O)NN=Cc1ccc([N+](=O)[O-])o1,max response,HEK293,1.13%
same,outcome,HaCat [1],inactive
same,max response,KB-3-1,2.76%
same,outcome,NIH3T3 [2],inactive
same,outcome,HACAT [3],inactive
same,Potency,MCC-13,inactive
same,Potency,MCC-26,inactive
same,Potency,MKL-1,inactive
same,Potency,MKL-2,inactive
same,outcome,NIH3T3 [4],inactive
same,Potency,UISO,inactive
O=C(Nc1c(Cl)cncc1Cl)c1ccc(OC(F)F)c(OCC2CC2)c1,max response,HEK293,0.493%
same,outcome,HaCat [1],inactive
same,outcome,KB-3-1,inactive
same,max response,NIH3T3 [2],-4.15%
same,outcome,HACAT [3],inactive
same,Potency,MCC-13,inactive
same,Potency,MCC-26,inactive
same,Potency,MKL-1,inactive
same,Potency,MKL-2,inactive
same,Potency,UISO,inactive
same,Potency,WaGa,inactive
COc1cc(NC(=O)c2ccc(-c3ccc(Cl)cc3)o2)cc(OC)c1,max response,HEK293,2.11%
same,outcome,HaCat [1],inactive
same,max response,KB-3-1,5.65%
same,max response,NIH3T3 [2],1.05%
same,outcome,HACAT [3],inactive
same,Potency,MCC-13,inactive
same,Potency,MCC-26,inactive
same,Potency,MKL-1,inactive
same,Potency,MKL-2,inactive
same,Potency,UISO,inactive
same,Potency,WaGa,inactive
Cc1c[nH]c(C=C2C(=O)Nc3ccccc32)c1CCC(=O)O,Potency,HEK293,3.32 µM (active)
same,outcome,HaCat [1],inactive
same,max response,KB-3-1,-13.5%
same,max response,NIH3T3 [2],-18.5%
same,outcome,HACAT [3],inactive
same,Potency,MCC-13,inactive
same,Potency,MKL-1,inactive
same,Potency,MKL-2,inactive
same,Potency,WaGa,inactive
Cc1ccccc1C(C(=O)NC1CCCCC1)N(C(=O)Cn1ccnc1C)c1cccc(F)c1 (stereo unspecified),max response,HEK293,-0.939%
same,outcome,HaCat [1],inactive
same,max response,KB-3-1,1.35% and 1.14%
same,max response,NIH3T3 [2],-2.46% and -16.9%
same,outcome,HACAT [3],inactive
same,Potency,MCC-13,inactive
same,Potency,MCC-26,inactive
same,Potency,MKL-1,inactive
same,Potency,MKL-2,inactive
same,Potency,UISO,inactive
same,Potency,WaGa,inactive
same,Potency,C33A,inactive
same,Potency,CASKI,inactive
same,Potency,Es-2,inactive
same,Potency,HeLa,inactive
same,Potency,Hek293T [6],inactive
same,Potency,JEG-3,inactive
CC(C)(C)COc1ccc(-n2cc(C(=O)O)cn2)cc1C#N,max response,HEK293,3.28%
same,outcome,HaCat [1],inactive
same,max response,KB-3-1,7.58%
same,max response,NIH3T3 [2],3.94%
same,outcome,HACAT [3],inactive
same,Potency,MCC-13,inactive
same,Potency,MCC-26,inactive
same,Potency,MKL-1,inactive
same,Potency,MKL-2,inactive
same,Potency,UISO,inactive
same,Potency,WaGa,inactive
CN1C[C@H]2c3ccccc3Oc3ccc(Cl)cc3[C@@H]2C1,Potency,HEK293,10.6 µM (active)
same,outcome,HaCat [1],inactive
same,max response,KB-3-1,-7.18%
same,max response,NIH3T3 [2],-1.33% and 3.58%
same,outcome,HACAT [3],inactive
same,Potency,MCC-13,inactive
same,Potency,MKL-1,inactive
same,Potency,MKL-2,inactive
same,Potency,UISO,inactive
same,Potency,WaGa,inactive
same,Potency,C33A,inactive
same,Potency,CASKI,inactive
same,Potency,HeLa,inactive
same,Potency,JEG-3,inactive
CC(=O)c1ccc(S(=O)(=O)NC(=O)NC2CCCCC2)cc1,outcome,HEK293,inactive
same,outcome,HaCat [1],inactive
same,max response,KB-3-1,-6.14%
same,max response,NIH3T3 [2],-3.55%
same,outcome,HACAT [3],inactive
same,outcome,HEK293T [5],inactive
same,Potency,MCC-13,inactive
same,Potency,MCC-26,inactive
same,Potency,MKL-1,inactive
same,Potency,MKL-2,inactive
same,Potency,UISO,inactive
same,Potency,WaGa,inactive
same,Potency,C33A,inactive
same,Potency,CASKI,inactive
same,Potency,Es-2,inactive
same,Potency,HeLa,inactive
same,Potency,Hek293T [6],inactive
same,Potency,JEG-3,inactive
CC1(C)CCC(CN2CCN(c3ccc(C(=O)NS(=O)(=O)c4ccc(NCC5CCOCC5)c([N+](=O)[O-])c4)c(Oc4cnc5[nH]ccc5c4)c3)CC2)=C(c2ccc(Cl)cc2)C1,max response,HEK293,-5.37% and -6.15%
same,max response,HaCat [1],-24.1% and -27.2%
same,max response,KB-3-1,0.966%
same,max response,NIH3T3 [2],-21% and 4.74%
same,Potency,MCC-13,inactive
same,Potency,MCC-26,inactive
same,Potency,MKL-1,inactive
same,Potency,UISO,inactive
same,Potency,WaGa,inactive
same,Potency,C33A,inactive
same,Potency,CAOV3,inactive
same,Potency,CASKI,inactive
same,Potency,Es-2,inactive
same,Potency,HeLa,inactive
same,Potency,Hek293T [6],inactive
O=C(CCCCCCC(=O)Nc1ccccc1)NO,Potency,HEK293,5.96 µM (active) and 8.33 µM (active)
same,Potency,HaCat [1],7.5 µM (active) and 9.2 µM (active)
same,Potency,KB-3-1,7.31 µM (active) and 5.8 µM (active) and 9.35 µM (active)
same,Potency,NIH3T3 [2],10.6 µM (active) and 18.7 µM (active)
same,Potency,MCC-13,6.68 µM (active)
same,Potency,MCC-26,20.9 µM (active)
same,Potency,MKL-1,2.99 µM (active) and 5.9 µM (active)
same,Potency,MKL-2,1.88 µM (active) and 3.32 µM (active)
same,Potency,UISO,14.8 µM (active)
same,Potency,C33A,6.31 µM (active) and 14.1 µM (active)
same,Potency,Es-2,7.08 µM (active) and 12.6 µM (active)
same,Potency,HeLa,8.91 µM (active) and 10 µM (active)
same,Potency,JEG-3,3.98 µM (active) and 8.91 µM (active)
O=C1NC(=O)C(c2ccccc2)(c2ccccc2)N1,max response,HEK293,-11.5%
same,max response,HaCat [1],-5.29%
same,max response,KB-3-1,7.95%
same,max response,NIH3T3 [2],-3.65%
same,Potency,MCC-13,inactive
same,Potency,MCC-26,inactive
same,Potency,MKL-1,inactive
same,Potency,MKL-2,inactive
same,Potency,UISO,inactive
same,Potency,WaGa,inactive
same,Potency,C33A,inactive
same,Potency,CASKI,inactive
same,Potency,Es-2,inactive
same,Potency,HeLa,inactive
same,Potency,Hek293T [6],inactive
same,Potency,JEG-3,inactive
